# Source: PubChem BioAssay
# Calls of active or inactive are those of the source.
# Test system: Wnt5a (protein binding on small-molecule microarray)
# Test: Wnt5a binders on small-molecule microarray, primary screen, biophysical, 635/667 nm fluorescence (AID 1142);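 further: fluorescence read at 667 nm with signal to noise per printed feature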
# Conditions: 635 nm fluorescence, higher = more signal
row,SMILES,composite z-score
1,CN(C)C(=O)[C@@]1(CCC(=O)OC(C)(C)C)N=C(c2ccc(OCCCO)cc2)O[C@H]1c1ccccc1N=[N+]=[N-],1.46
2,COCCOC(=O)N1C(=O)[C@@]2(c3cc(C#CCCO)ccc31)[C@H](C(=O)NC[C@H](O)c1ccccc1)[C@H]1C(=O)O[C@H](c3ccccc3)[C@H](c3ccccc3)N1[C@@H]2c1ccccc1OCCO,0.524
3,COc1ccc([Si](C)(C)[C@H]2[C@H](CCO)O[C@@]3(C(=O)N(Cc4cccc(N5CCOC5=O)c4)c4ccccc43)[C@@H]2C)cc1,0.217
4,CN(C)CCCC[C@@H]1NC(=O)[C@H]2C[C@@H](C(=O)NCCCCCCNC(=O)CS)[C@@H](c3ccc(O)cc3)N2C1=O,-0.261
5,CC(C)=CCCC(C)=CC(O)C1C=CC2C(=O)N(c3ccccc3)C(=O)C2N1Nc1ccc([N+](=O)[O-])cc1 (stereo unspecified),0.0504
6,COC(=O)[C@@]1(Cc2ccc(OC)cc2)[C@H]2c3cc(C(=O)N(C)C)n(Cc4cc(F)c(F)c(F)c4)c3C[C@H]2CN1C(=O)c1ccccc1,0.397
7,COCCOC(=O)N1C(=O)[C@@]2(c3cc(C#CCC(C(=O)OC)C(=O)OC)ccc31)[C@H](C(=O)N1CCCCCCC1)[C@H]1C(=O)O[C@H](c3ccccc3)[C@H](c3ccccc3)N1[C@@H]2c1ccc(O)cc1,0.735
8,[N-]=[N+]=Nc1ccccc1[C@H]1OC(c2ccc(OCCCO)cc2)=N[C@@]1(Cc1ccccc1)C(=O)NCc1ccccc1,0.821
9,COC(=O)C(CC#Cc1ccc2c(c1)[C@]1(C(=O)N2)[C@H](c2ccc(O)cc2)N2[C@H](c3ccccc3)[C@H](c3ccccc3)OC(=O)[C@H]2[C@@H]1C(N)=O)C(=O)OC,-0.206
10,C=CCNC(=O)[C@H]1[C@@H]2C(=O)O[C@@H](c3ccccc3)[C@@H](c3ccccc3)N2[C@@H](c2ccc(OCCO)cc2)[C@]12C(=O)N(C(=O)OCCOC)c1ccc(C#CC3=CCCCC3)cc12,-0.0184
11,COC(=O)[C@@]1(Cc2ccccc2)[C@H]2c3cc(C(=O)N(C)C)n(Cc4ccccn4)c3C[C@H]2CN1C(=O)c1ccccc1,0.283
12,O=C(Nc1cc(Br)ccc1C(=O)NCc1cccc(O)c1)c1ccccc1,0.189
13,NCCCCCCNC(=O)[C@H]1C[C@H]2C(=O)N3CCC[C@H]3C(=O)N2[C@H]1c1ccc(O)cc1,0.214
14,C#CCNS(=O)(=O)N(C)C,-0.006
15,CCCC=C(CCC)[C@@H](NS(=O)(=O)CC)c1ccccc1,0.356
16,CN(C)CCCCCCNC(=O)[C@@H]1C[C@@H]2C(=O)NCC(=O)N2[C@@H]1c1ccc(O)cc1,0.781
17,NC(=O)NCC#Cc1ccc2c(c1)[C@]1(C(=O)N2)[C@H](c2ccc(O)cc2)N2[C@H](c3ccccc3)[C@H](c3ccccc3)OC(=O)[C@H]2[C@@H]1C(N)=O,-0.0353
18,COCCCNC(=O)[C@@]1(C)c2ccccc2C(=O)N(c2ccc(C)cn2)[C@H]1c1ccc(CO)cc1,-0.259
19,COCCCNC(=O)[C@]1(Cc2ccccc2)N=C(c2ccc(OCCCO)cc2)O[C@@H]1c1ccccc1N=[N+]=[N-],1.1
20,CCCC=C(CCC)[C@@H](NC(=O)Cc1ccccc1)c1ccc(C(=O)OC)cc1,0.372
21,COc1ccc([Si](C)(C)[C@@H]2[C@@H](CCO)O[C@]3(C(=O)N(Cc4ccccc4)c4ccc(N5CCCCC5=O)cc43)[C@H]2C)cc1,0.271
22,COc1ccc(CCNC(=O)[C@@H]2c3ccccc3C(=O)N(Cc3ccccc3)[C@H]2c2ccc(CO)cc2)cc1,-0.039
23,O=C(CS)NCCCCCNC(=O)[C@@H]1C[C@@H]2C(=O)N3CCC[C@H]3C(=O)N2[C@@H]1c1ccc(O)cc1,0.257
24,COC(=O)[C@]1(Cc2ccccc2CN=[N+]=[N-])N=C(c2ccc(OCCCO)cc2)O[C@@H]1c1ccccc1,-0.311
25,COc1ccc([Si](C)(C)[C@@H]2[C@@H](CC(=O)N(CCO)Cc3ccccc3)O[C@]3(C(=O)N(Cc4ccc(N5CCOC5=O)cc4)c4ccccc43)[C@H]2C)cc1,0.0838
26,[N-]=[N+]=NCc1ccccc1C[C@]1(C(=O)NCCN2CCOCC2)N=C(c2ccc(OCCCO)cc2)O[C@H]1c1ccccc1,0.461
27,COC(=O)[C@H]1N=C(c2ccc(OCCCO)cc2)O[C@H]1c1ccccc1CN=[N+]=[N-],-0.0973

# Test system: not listed separately
# Test: cell viability in Huh7 cells, primary screen, cytotoxicity control for HCV replication inhibitor project, CellTiter-Glo luminescence, basal, 48 h (AID 1143);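 further: Huh7 hepatoma cells carrying a hepatitis C replication reporter with no stimulus; test concentration not given here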
# Conditions: Huh7 HCV replicon, higher = more signal, called active from +8 up or from −8 down
row,SMILES,z-score
1,CC(C)[Si](C#C[Si](C(C)C)(C(C)C)C(C)C)(O[C@H](C)c1cn(Cc2cccc(Cl)c2)nn1)C(C)C,-0.219 (inactive)
2,CC(C)(C)OC(=O)CC[C@]1(C(=O)N2CCCCC2)N=C(c2ccc(OCCCO)cc2)O[C@H]1c1ccccc1CN=[N+]=[N-],-3.42 (inactive)
3,CCOC(=O)C[C@H]1[C@H](OC(=O)Cc2ccc3c(c2)OCO3)[C@@H](NC(=O)c2ccccc2)c2cc(OCCCO)ccc2N1C(=O)c1ccc2ccccc2n1,-0.629 (inactive)
4,CC(C)CCC[C@@H](C)[C@H]1CC[C@@]2(C)C3=C(CC[C@]12C)[C@@]1(C)CC[C@H](OC(=O)c2ccc(N)cc2)C(C)(C)C1CC3 (stereo partly specified),-0.793 (inactive)
5,C=CCC(OC(C)=O)[C@@H]1[C@@H](N(Cc2cccc3ccccc23)C(=O)c2ccc(C)cc2)c2cc(OCCCO)ccc2N1C(=O)c1ccc2ccccc2c1 (stereo partly specified),-0.487 (inactive)
6,COC(=O)C(CC#Cc1ccc2c(c1)[C@]1(C(=O)N2)[C@H](c2ccccc2OCCO)N2[C@H](c3ccccc3)[C@H](c3ccccc3)OC(=O)[C@H]2[C@@H]1C(=O)Nc1nc2ccccc2s1)C(=O)OC,-2.07 (inactive)
7,C=CCOC(=O)[C@@H]1[C@H]2C(=O)O[C@H](c3ccccc3)[C@H](c3ccccc3)N2[C@H](c2ccc(OCCOC(=O)[C@@H]3C[C@@H]4C(=O)N5CCC[C@H]5C(=O)N4[C@@H]3c3cccc(OCCO)c3)cc2)[C@@]12C(=O)Nc1ccc(I)cc12,-1.77 (inactive)
8,COc1ccc(C(=O)Nc2ccc(CN3C(=O)[C@]4(O[C@H](CCn5cc([C@H](O)c6ccccc6)nn5)[C@@H]([Si](C)(C)c5ccc(OC)cc5)[C@@H]4C)c4ccccc43)cc2)cc1,-6.51 (inactive)
9,CN(C)C(=O)[C@@]1(CCC(=O)OC(C)(C)C)N=C(c2ccc(OCCCO)cc2)O[C@H]1c1ccccc1N=[N+]=[N-],-1.84 (inactive)
10,COCCOC(=O)N1C(=O)[C@@]2(c3cc(C#CCCO)ccc31)[C@H](C(=O)NC[C@H](O)c1ccccc1)[C@H]1C(=O)O[C@H](c3ccccc3)[C@H](c3ccccc3)N1[C@@H]2c1ccccc1OCCO,-1.34 (inactive)
11,COc1ccc([Si](C)(C)[C@H]2[C@H](CCO)O[C@@]3(C(=O)N(Cc4cccc(N5CCOC5=O)c4)c4ccccc43)[C@@H]2C)cc1,-5.72 (inactive)
12,CN(C)CCCC[C@@H]1NC(=O)[C@H]2C[C@@H](C(=O)NCCCCCCNC(=O)CS)[C@@H](c3ccc(O)cc3)N2C1=O,-0.898 (inactive)
13,CC(C)=CCCC(C)=CC(O)C1C=CC2C(=O)N(c3ccccc3)C(=O)C2N1Nc1ccc([N+](=O)[O-])cc1 (stereo unspecified),-1.72 (inactive)
14,COC(=O)[C@@]1(Cc2ccc(OC)cc2)[C@H]2c3cc(C(=O)N(C)C)n(Cc4cc(F)c(F)c(F)c4)c3C[C@H]2CN1C(=O)c1ccccc1,-4.47 (inactive)
15,COCCOC(=O)N1C(=O)[C@@]2(c3cc(C#CCC(C(=O)OC)C(=O)OC)ccc31)[C@H](C(=O)N1CCCCCCC1)[C@H]1C(=O)O[C@H](c3ccccc3)[C@H](c3ccccc3)N1[C@@H]2c1ccc(O)cc1,-4.08 (inactive)
16,[N-]=[N+]=Nc1ccccc1[C@H]1OC(c2ccc(OCCCO)cc2)=N[C@@]1(Cc1ccccc1)C(=O)NCc1ccccc1,-5.4 (inactive)
17,COC(=O)C(CC#Cc1ccc2c(c1)[C@]1(C(=O)N2)[C@H](c2ccc(O)cc2)N2[C@H](c3ccccc3)[C@H](c3ccccc3)OC(=O)[C@H]2[C@@H]1C(N)=O)C(=O)OC,-1.94 (inactive)
18,C=CCNC(=O)[C@H]1[C@@H]2C(=O)O[C@@H](c3ccccc3)[C@@H](c3ccccc3)N2[C@@H](c2ccc(OCCO)cc2)[C@]12C(=O)N(C(=O)OCCOC)c1ccc(C#CC3=CCCCC3)cc12,-4.77 (inactive)
19,COC(=O)[C@@]1(Cc2ccccc2)[C@H]2c3cc(C(=O)N(C)C)n(Cc4ccccn4)c3C[C@H]2CN1C(=O)c1ccccc1,-1.16 (inactive)
20,O=C(Nc1cc(Br)ccc1C(=O)NCc1cccc(O)c1)c1ccccc1,-2.32 (inactive)
21,NCCCCCCNC(=O)[C@H]1C[C@H]2C(=O)N3CCC[C@H]3C(=O)N2[C@H]1c1ccc(O)cc1,-0.734 (inactive)
22,C#CCNS(=O)(=O)N(C)C,0.251 (inactive)
23,CCCC=C(CCC)[C@@H](NS(=O)(=O)CC)c1ccccc1,-2.11 (inactive)
24,CN(C)CCCCCCNC(=O)[C@@H]1C[C@@H]2C(=O)NCC(=O)N2[C@@H]1c1ccc(O)cc1,-0.981 (inactive)
25,NC(=O)NCC#Cc1ccc2c(c1)[C@]1(C(=O)N2)[C@H](c2ccc(O)cc2)N2[C@H](c3ccccc3)[C@H](c3ccccc3)OC(=O)[C@H]2[C@@H]1C(N)=O,-0.281 (inactive)
26,COCCCNC(=O)[C@@]1(C)c2ccccc2C(=O)N(c2ccc(C)cn2)[C@H]1c1ccc(CO)cc1,0.616 (inactive)
27,COCCCNC(=O)[C@]1(Cc2ccccc2)N=C(c2ccc(OCCCO)cc2)O[C@@H]1c1ccccc1N=[N+]=[N-],-5.91 (inactive)
28,CCCC=C(CCC)[C@@H](NC(=O)Cc1ccccc1)c1ccc(C(=O)OC)cc1,-2.2 (inactive)
29,COc1ccc([Si](C)(C)[C@@H]2[C@@H](CCO)O[C@]3(C(=O)N(Cc4ccccc4)c4ccc(N5CCCCC5=O)cc43)[C@H]2C)cc1,-8.08 (active)
